From PubChem BioAssay
Rows were chosen to be rich in hits. Some 19% of all compounds tested hit in one or more screens of this group.
AMA1-RON2 inh: qHTS for Inhibitors of AMA1-RON; Towards Development of Antimalarial Drug Lead: Primary Screen | Plasmodium falciparum AMA1 (3D7) - RON2 peptide interaction | AlphaScreen AMA1-biotinylated RON2 peptide binding | Potency, µM (top dose mostly 58.2 µM), for the others: at the top dose activity change, negative = inhibition, hits mostly inhibitors | 360,000 tested, 0.2% active | AID 720542, 2013;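 further: potency means the concentration at half of the fitted maximal effect; 0% = vehicle wells and -100% = peptide control; nearly all actives have a fitted effect of over 45% in size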
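AMA1 (3D7) with his tag at 25 nM final met compounds first, then biotinylated RON2 peptide at 25 nM; detection used donor plus acceptor beads, 10 µg/mL apiece, read by AlphaScreen after 30 min at room temperature.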
CHX counter: Cycloheximide Counterscreen for Small Molecule Inhibitors of Shiga Toxin; 300,000 tested, 12% active; cell reporter, cycloheximide protein synthesis inhibition counterscreen; max response, %; in the data active means max response mostly above about 13%, no sharp cut-off; inactive means mostly below about 14%; further: read at 38.3 µM for the half of the compounds with a filed dose; 0% is about no effect
Pf growth 48h: Primary qHTS for delayed death inhibitors of the malarial parasite plastid, 48 hour incubation. P. falciparum luciferase growth in erythrocytes, 48 h. Potency, µM (highest dose often 28.7 µM), for the others: top-dose activity change, negative = inhibition, most hits filed as inhibitors. 310,000 tested, 5.9% active. AID 504832, 2011; further: potency means the concentration at half of the fitted maximal effect; on the % scale 0 is the no-effect control and ±100 the full control effect
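First compound was added to culture medium, then infected red cells at 0.1% parasitemia and 2% hematocrit (final). After incubation at 37 C under 5% CO2, luciferase detection reagent was dispensed and light output recorded.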
SARS PLpro yeast: qHTS of Yeast-based Assay for SARS-CoV PLP; S. cerevisiae expressing SARS-CoV PLpro, growth rescue; Potency, µM (series often up to 32.9 µM), without a hit: top-dose activity, positive = growth rescue, usual class: activators; 330,000 tested, 0.19% active; calls by dose curve; further: potency means the concentration at half of the fitted maximal effect; 0% is about no effect; nearly all actives have a fitted effect of over 55% in size
Shiga toxin inh: A qHTS for Small Molecule Inhibitors of Shiga Toxin; Vero cells, Shiga toxin protein synthesis inhibition reporter; inhibition, % at 38.7 µM; 290,000 tested, 9.2% active; in the data active means inhibition mostly above about 28%, no sharp cut-off; inactive means mostly below about 43%; further: 0% is about no effect
Pf growth 96h: Primary qHTS for delayed death inhibitors of the malarial parasite plastid, 96 hour incubation. P. falciparum luciferase reporter growth, 96 h. 320,000 tested, 6.9% active. AID 504834, 2011. Potency, µM (top dose mostly 28.7 µM), for the others: top-dose activity change, negative = inhibition, actives largely listed as inhibitors; further: potency means the concentration at half of the fitted maximal effect; on the % scale 0 is the no-effect control and ±100 the full control effect
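Parasite growth measured via integrated firefly luciferase reporter in P. falciparum. Infected erythrocytes at 2% hematocrit, 0.05% parasitemia final were treated 96 hours at 37 C under 5% CO2, and luminescence was read.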
Active calls of the source: *; i = inactive; ? = inconclusive; nt = no result shown; [ ] = another dose, or the depositor's remark. Unless noted, the call rests on the fitted dose curve; in most records, active means well fitted curve in the direction sought with a large enough effect; inconclusive means small, poorly fitted or top-dose-only effect, or another doubt; inactive means no such curve, though single readings can be large; an effect the other way counts as inactive or inconclusive.

SMILES	AMA1-RON2 inh	CHX counter	Pf growth 48h	SARS PLpro yeast	Shiga toxin inh	Pf growth 96h
CC(/C=C/c1ccc(Cl)o1)=C\C(=O)O	5.4%	1.0	14.1%	-4.0%	26.4	1.47µM*
COc1ccc2c3c(c(=O)oc2c1)C1O[C@](c2ccsc2)(Cc2cc(C#N)ccc21)O3	nt	-2.5	?	7.6%[6.58 µM]	i	26.7%[5.75 µM]
CCCn1c(SCc2ccccc2)nc2c1c(=O)[nH]c(=O)n2C	-1.4%	3.8	-23.8%	-3.0%	-27.0	nt
Brc1ccc(C2=NC(Cc3ccccc3)CO2)cc1 (stereo not drawn)	18.4%	51.8*	140.4%	11.1%	77.3*	115.7%
Cc1cccc(C(=O)O/N=C(/c2ccccc2)c2ccncc2)c1	?	13.2	6.6%	-2.5%	6.3	?
Cc1ncoc1C(=O)Nc1ccccc1-c1ccccc1	2.6%	-1.2	0.8%	1.9%	-19.6	?
Cc1c2cnn(CC(=O)N3CCOCC3)c(=O)c2c(C)n1Cc1ccccc1F	-2.6%	1.3	0.7%	-5.5%	4.6	?
O=S1(=O)CC(N2CCC(Cc3ccccc3)CC2)CN1CCc1ccccc1 (stereo not drawn)	-20.2%	nt	nt	nt	nt	nt
Cc1ccc(NC(=O)CSCC(=O)Nc2nnc(C)s2)cc1	-7.2%	nt	-1.0%	nt	nt	18.5%
COc1ccc(NC(=O)CNC(=O)c2ccco2)cc1	-10.2%	50.6*	40.9%	7.5%	72.6*	?
CC(=O)c1cccc(NC(=O)CC2S/C(=N/N=C/c3cccs3)NC2=O)c1 (stereo not drawn)	35.4%	-1.1	?	0.4%	21.1	-13.1%
COC(=O)C1=CN(c2cccc(OCc3ccccc3)c2)C(N)=C(C#N)C1c1cccc(F)c1 (stereo not drawn)	-5.9%	nt	nt	nt	nt	nt
O=C(COc1ccc(Br)cc1CO)Nc1ccccc1F	4.9%	29.3*	83.2%	-6.4%	77.4*	2.7%
COC(=O)c1c(C)[nH]c(C(=O)COC(=O)CCNS(=O)(=O)c2cccc(C(F)(F)F)c2)c1C	4.2%	nt	-4.1%	-2.2%	nt	66.1%
CCCCNC(=S)N(Cc1ccco1)Cc1cc2cc3c(cc2[nH]c1=O)OCCO3	19.6%	-0.5	?	2.8%	2.3	31.9%
CCOC(=O)CN(C(=O)CSc1nnc2c(n1)[nH]c1ccc(OC)cc12)c1ccc(F)cc1	2.7%	8.2	9.28µM*	1.8%	-16.7	7.5%
Cc1ccc(NC(=O)CSc2nc(O)cc(=O)n2-c2ccc(C)cc2)cc1	-0.3%	7.9	13.1µM*	-0.3%	23.8	?
CC(=O)c1nnn(-c2ccc(F)cc2F)c1C	5.6%	-0.6	33.9%	0.8%	3.8	46.3%
NC(=O)C1CCN(C(=O)c2cc(-c3ccc(Cl)cc3)nc3ccccc23)CC1	10.6%	nt	nt	16.6%	nt	nt
O=C(NCC1CCCO1)C1C2C=CC3(CN(Cc4cccs4)C(=O)C13)O2 (stereo not drawn)	-0.2%	-0.7	6.9%	0.6%	11.5	4.65µM*
CCN(CC)c1ccc(/C=C(\C#N)C(=O)c2ccc(Br)cc2)cc1	17.1%	20.2*	-0.4%	-2.3%	-3.0	9.2%
O=C(NC1CCN(Cc2ccccc2)CC1)c1ccccc1OCc1ccccc1	-1.6%	-6.5	?	0.3%	-3.6	9.28µM*
Cc1ccccc1C(=O)c1c[nH]c(C(=O)NCC2CCCO2)c1 (stereo not drawn)	7.4%	-2.5	4.5%	-8.0%	-1.1	-9.6%
CCOc1ccc(-c2nc(-c3ccccc3C)no2)cc1	nt	67.8*	195.4%	-4.9%	95.9*	-9.8%
CC(=O)Nc1cccc(C(=O)OCCCOc2ccc(F)cc2)c1	0.0%	32.1*	56.9%	-16.7%	57.8*	10.0%
SMILES	AMA1-RON2 inh	CHX counter	Pf growth 48h	SARS PLpro yeast	Shiga toxin inh	Pf growth 96h
O=C(N/N=C/C(Br)=C/c1ccccc1)c1ccccc1F	10.0%	34.3*	?	-52.9%	86.4*	?
CCOc1nc(C)ccc1-c1noc(-c2ccncc2)n1	-4.4%	12.5	?	-2.8%	10.8	-0.5%
Cc1ccc(S(=O)(=O)Cn2nnnc2CN(Cc2ccco2)CC2CCCO2)cc1 (stereo not drawn)	0.0%	-2.2	?	1.9%	0.8	4.15µM*
CCCC(CCC(=O)Nc1cc([N+](=O)[O-])ccc1O)C(=O)O (stereo not drawn)	3.1%	1.8	34.6%	2.7%	4.1	28.9%
Cc1cc(NC(=O)CSCC(=O)Nc2cc(C(F)(F)F)ccc2N2CCCCC2)no1	1.4%	nt	nt	nt	nt	nt
C/C(=N/OC(=O)c1ccc(C)cc1)c1cccs1	0.0%	32.9*	89.9%	-20.3%	123.0*	75.8%
COc1ccc(SCC(CC(C)C)N2CCN(CCc3ccccc3)CCC2=O)cc1 (stereo not drawn)	nt	55.8*	nt	nt	56.9*	nt
O=C(Cc1cccs1)N1CCN=C1SCc1ccc(Br)cc1	-0.7%	4.6	?	0.2%	-4.6	19.5%
CC1CCCN(CCOCCOc2ccc(Br)cc2Cl)C1 (stereo not drawn)	-1.0%	-2.0	?	-17.4%	-10.6	13.6%
O=C(NCC(=O)N(CCc1ccccc1)C(C(=O)NC1CCCC1)c1cccnc1)c1ccco1 (stereo not drawn)	7.8%	-0.8	14.7µM*	14.4%	-2.7	2.6%
CC(Oc1ccccc1)C(=O)N1CCN=C1SCc1ccc(F)cc1 (stereo not drawn)	0.0%	-0.9	?	-0.9%	-0.7	-22.4%
CCCCOc1ccc(-c2ncc(C(=O)O)c(C)n2)cc1	-3.8%	28.1*	191.4%	0.8%	98.9*	24.5%[5.75 µM]
Cn1ccc(C(=O)NC(=S)N2CCSCC2)n1	39.5%	12.2*	-14.3%	0.6%	12.1	32.5%
COc1ccc(C(=O)CSC(=S)N2CCCCC2)cc1	-0.5%	nt	nt	nt	nt	nt
COc1ccc(C2/C(=C(/O)c3ccc(C)cc3)C(=O)C(=O)N2C)c(OC)c1 (stereo not drawn)	0.1%	-2.0	46.0%	4.9%	-6.7	?
CCCN(CCC)C(=O)c1c(C)[nH]c(C(=O)OCC)c1C	nt	0.8	-6.5%	4.4%	1.9	4.1%
COc1cccc(/C=C/C(=O)Nc2ccc(N3CCOCC3)cc2)c1OC	-18.7%	18.3*	23.5%	-19.6%	51.2	44.3%
Cc1cc(F)ccc1N1CCC(N2CCN(C(C)C)C(CCO)C2)CC1 (stereo not drawn)	-16.0%	0.4	-20.7%	-4.3%	-11.2	10.4µM*
N#CC(=Cc1ccc(-c2ccccc2)cc1)C(=O)c1ccccc1	-8.2%	nt	nt	nt	nt	nt
